VACV mCherry inh: vaccinia inhibition (mCherry reporter). Vaccinia virus mCherry reporter infection, fluorescence. Potency, µM (highest dose often 36.5 µM), most hits filed as inhibitors. 310,000 compounds, 0.63% hits. AID 720579; calls by dose curve; tested in A549 cells; also: nearly all actives have a fitted effect of over 35% in size
LASV entry inh: inhibitors of Lassa virus binding or cell entry; Potency, µM (top dose mostly 37.9 µM), hits mostly inhibitors; AID 540256; 300,000 compounds, 1.2% hits; Lassa virus pseudotype entry inhibition, cell reporter; calls by dose curve; tested in HEK293 cells; also: nearly all actives have a fitted effect of over 50% in size
MARV entry inh: blocks Marburg virus binding to or entry into cells; AID 540276; Potency, µM (titrated, usually from 37.8 µM), most hits filed as inhibitors; Marburg virus pseudotyped entry inhibition, cell reporter; 300,000 compounds, 1.8% hits; calls by dose curve; tested in HEK293 cells
Vaccinia Venus: inhibitors of vaccinia virus (Venus reporter) | Potency, µM (top dose mostly 36.5 µM), actives largely listed as inhibitors | 330,000 compounds, 0.46% hits | Vaccinia virus Venus reporter expression, fluorescence; calls by dose curve; tested in A549 cells; also: nearly all actives have a fitted effect of over 30% in size
FMDV antiviral: foot and mouth disease virus antiviral activity; FMDV antiviral cell-based qHTS; Potency, µM (doses to about 57.9 µM), hits mostly inhibitors; 410,000 compounds, 1.2% hits; AID 1159524; calls by dose curve; tested in HEK293T cells; also: read-out not given here; nearly all actives have a fitted effect of over 45% in size
Hits are given with their value; i = inactive; ? = inconclusive; nt = no result given; + = active, no number; ! = a repeat was not active. A selection: hits, their analogues and other compounds. The true share with any hit is near 3.2%.

SMILES	VACV mCherry inh	LASV entry inh	MARV entry inh	Vaccinia Venus	FMDV antiviral
N/C(=N\OC(=O)c1ccccc1)c1ccccn1	i	?	?	i	10µM
Cc1ccc(S(=O)(=O)N(C)Cc2ccc(C(=O)N/N=C/c3ccc(OC(F)F)cc3OC(F)F)cc2)cc1	i	?	?	i	6.3µM
CCOC(=O)N1CCN(C(=O)CSc2nc3ccccc3c(=O)n2-c2ccccc2)CC1	nt	8.91µM	i	i	?
CC(=O)c1csc(CS(=O)(=O)c2ccccn2)n1	nt	nt	nt	nt	i
CC(C)(C)c1ccc(/C=C2\Oc3cc(OC(=O)N4CCOCC4)ccc3C2=O)cc1	i	8.9µM	?	i	?
CCN(CC)CCN1C(=O)C(=O)/C(=C(/O)c2c(C)[nH]c(C(=O)OC)c2C)[C@@H]1c1ccc(OC)cc1	nt	nt	i	nt	nt
CCN1CCN(S(=O)(=O)c2ccc(Cl)c(C(=O)Nc3ccccc3N3CCCC3)c2)CC1	i	i	i	i	i
CC(C)Cn1c(N)c(C(=O)COC(=O)/C=C/c2ccccc2)c(=O)n(C)c1=O	?	?	10µM	i	15.8µM
CCCn1cnc2c(SCc3ccccc3Cl)nc(N)nc21	i	11µM	7.1µM	i	i
c1csc(-c2nc3ccccc3[nH]2)c1	i	i	i	i	i
CC1CC(Nc2ccccc2)c2ccccc2N1C(=O)c1cccnc1 (stereo not given)	?	i	?	?	nt
N#CC1=C(N)OC2=C(C(=O)CC(c3ccccc3)C2)C1c1ccc2c(c1)OCO2 (stereo not given)	i	13µM	i	i	?
C[C@H](CO)N1C[C@H](C)[C@@H](CN(C)S(=O)(=O)c2ccccc2)Oc2ccc(NC(=O)Nc3ccccc3)cc2C1=O	?	nt	nt	10µM	i
CCN(CC)S(=O)(=O)c1cc(NC(=O)C(C)N2CC=C(c3ccccc3)CC2)ccc1C (stereo not given)	?	16.4µM	?	i	?
Cc1cc(/C=C2/C(=O)NN(c3ccccc3)C2=O)c(C)n1-c1cccc(O)c1	i	3.98µM	?	i	44.7µM
C=Cc1cc(OC)c2c(c1)c(=O)oc1c2cc(OC)c2c(O)ccc(C3OC(C)C(O)C(C)(O)C3O)c21 (stereo not given)	?	0.4µM	?	1µM	?
COc1ccc(-c2ccc(/C=C3\C(=O)N(c4ccccc4)N=C3c3ccccc3)o2)c([N+](=O)[O-])c1	i	i	i	i	i
CCOC(=O)C1=C(C)N=c2s/c(=C\c3ccc(O)c([N+](=O)[O-])c3)c(=O)n2C1c1ccccc1OC (stereo not given)	i	i	i	i	?
O[N+]1=CC=CCC1=S.On1ccccc1=S.[Zn]	?	nt	nt	?	8.91µM
Brc1ccc(-c2nc(-c3ccccn3)no2)o1	i	8.9µM	7.9µM	i	i
CCCCCCC(C)(C)c1ccc([C@@H]2C[C@H](O)CC[C@H]2CCCO)c(O)c1	?	?	13µM	?	?
C=C1CC(COc2ccc3c(C)c(Cl)c(=O)oc3c2)(c2ccccc2)OC1=O (stereo not given)	10µM	10µM	7.1µM	11µM	22µM
CC(C)NC(=O)c1ccc(-c2cccc(C(F)(F)F)c2)o1	nt	i	?	i	i
COc1ccc(-c2nc3ccc(C)cn3c2Cc2ccsc2)cc1OC	i	nt	nt	i	i
COc1ccc(OC)c(S(=O)(=O)N2CCC(C(=O)Nc3cccc(C(F)(F)F)c3)CC2)c1	nt	i	?	?	25µM
SMILES	VACV mCherry inh	LASV entry inh	MARV entry inh	Vaccinia Venus	FMDV antiviral
COc1ccc2c(c1)-c1nc(-n3ncc(C(=O)NCc4cccnc4)c3C3CC3)ncc1CC2	?	nt	nt	i	?
COc1ccc(C(O)C(CN2CCOCC2)c2ccccc2)cc1F (stereo not given)	nt	i	i	nt	i
Oc1c(N=Nc2ccc(F)cc2)ccc2ccccc12	?	?	?	i	14.1µM
CCCCCCN1CCN(C2CN(Cc3ccc(F)cc3)S(=O)(=O)C2)CC1 (stereo not given)	i	i	nt	i	i
CS(=O)(=O)N(CC(=O)N1CCN(c2cccc(Cl)c2)CC1)C1CCCCC1	?	i	i	i	?
CCN1/C(=C/C(=O)c2ccco2)Sc2ccccc21	nt	i	i	i	i
O=c1cc(-c2ccc(O)cc2)oc2c1ccc1ccccc12	nt	nt	nt	nt	i
COc1ccc2c(c1)O[C@@H](c1ccc3c(c1)OCO3)[C@H](OC(=O)Nc1ccc(OC(F)F)cc1)C2=O	nt	?	i	nt	nt
CCCC[C@@H](C(=O)O)[C@H](C)CC(=O)Nc1cccc(C(=O)O)c1	nt	nt	i	nt	nt
CCCCCCOC(=O)C[N+](C)(C)CCOC1CC2CCC1(C)C2(C)C (stereo not given)	nt	i	i	nt	i
O=C(Nc1cccc(-c2nc3ccccc3s2)c1)C1=COCCO1	i	?	i	i	i
Cc1cc(Cl)ccc1OCc1n[nH]c(=S)n1C1CCCCC1	nt	?	23µM	nt	?
Nc1sc(Cc2ccccc2)cc1C(=O)c1c(-c2ccccc2)[nH]c2ccccc12	?	nt	nt	?	i
CCOCc1cc(CN2CCN(c3ccccc3OC)CC2)c(O)c2ncccc12	12.6µM	?	?	i	i
Clc1ccc(OCCCN2CCCCC2)c(Br)c1	i	?	14.6µM	i	i
O=C(Nc1ccccc1SC(=O)c1ccccc1)c1ccccc1	i	nt	nt	i	i
CC(O)(COc1ccccc1)c1ccc2c(c1)CN(Cc1ccccn1)CCO2 (stereo not given)	i	nt	nt	i	i
Cc1cccn2c(=O)c3cc(C(=O)NCCN4CCOCC4)c(=N)n(CCCN4CCOCC4)c3nc12	i	?	7.9µM	i	i
CS(=O)(=O)N1CCCCC1c1cc(C(=O)Nc2ccccc2Cl)no1 (stereo not given)	i	nt	nt	i	i
O=C(c1ccncc1)N1CCN(c2cc(-c3ccccc3)nc3cc(-c4cccc(Cl)c4)nn23)CC1	?	nt	nt	?	28µM
Cc1cc(C)c(-n2c(SCCS(=O)(=O)c3ccc(F)cc3)n[nH]c2=O)c(C)c1	2µM	?	?	2.8µM	i
COc1ccc(C(=O)NCC(c2cccnc2)N2CCN(c3ccccc3OC)CC2)cc1OC (stereo not given)	i	nt	i	i	?
O=[N+]([O-])/C(C(=C(Cl)Cl)N1CCN(Cc2ccccc2)CC1)=C1\NCCN1Cc1ccc(Cl)nc1	10µM	i	?	?	i
O=C(O)c1ccc2c(ccc3nn(-c4ccc(/C=C/c5ccc(-n6nc7ccc8cc(C(=O)O)ccc8c7n6)cc5[S+](=O)([O-])[O-])c([S+](=O)([O-])[O-])c4)nc32)c1	i	nt	nt	i	nt
O=Cc1ccc(-c2cccs2)s1	i	10µM	?	?	i
SMILES	VACV mCherry inh	LASV entry inh	MARV entry inh	Vaccinia Venus	FMDV antiviral
COC(=O)c1cc(=O)n(CCc2ccc(OC)cc2)c(=Nc2ccc(F)c(Cl)c2)s1	i	nt	i	i	22µM
O=C(c1cc(-c2ccc(Br)cc2)on1)N1CCCC1	i	?	i	i	i
CCN(CC)S(=O)(=O)c1ccc2c(c1)c(=O)c(C(=O)N1CCN(c3ccccc3OC)CC1)cn2C	i	i	i	i	i
Cc1ccc(SCc2cc(=O)[nH]c(Nc3nc(C)c4cccc(C)c4n3)n2)cc1	i	i	9.2µM	i	i
Cc1cc(F)ccc1S(=O)(=O)N1CCCOC1CNC(=O)C(=O)NC1CCCC1 (stereo not given)	i	i	i	i	i
C[C@@H]1CC[C@H]2C(=O)N(Cc3ccc(Cl)cc3)C[C@@H](O)CN2[C@@H]1c1ccc(Br)cc1	nt	nt	i	nt	nt
Nc1ccccc1C=C1Cc2ccccc2C1=O	i	?	7.94µM	i	i
CC(C)Cn1c(N)c(C(=O)CSc2ccccc2)c(=O)n(C)c1=O	?	i	?	i	20µM
CCOC(=O)N/N=C/c1cn(CCCOc2ccc(C)cc2)c2ccccc12	?	?	7.1µM	i	i
O=C(c1cccc(S(=O)(=O)N2CCc3ccccc3C2)c1)N1CCN(c2ccccc2)CC1	i	16µM	?	i	?

Bioassay records as filed in PubChem BioAssay.
